These results are taken from PubChem BioAssay (EPA / NIEHS).

Active and inactive are the calls of the source. Rule for the calls: active = hit-call score of the fitted dose curve at least 0.9, where 1 is the maximum; inactive = score below 0.9.

Read-out in the experiment: BCL2L11 (gene 10018)
In words: LTEA_HepaRG_BCL2L11: Life Technologies and Expression Analysis (LTEA) Assay for Bcl-2 (BCL2L11) gene using HepaRG (AID 2283473). Particulars: mRNA level, 48 h; actives raise or lower the signal. Summed up: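 Human hepatic HepaRG cultures are treated 48 h with test chemicals (maximum 100 uM, 0.5% DMSO vehicle). Expression of BCL2L11 is measured by qRT-PCR against ACTB, GAPDH and POLR2A, with activity in either direction scored relative to vehicle.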
Regarding `CCN(CC)C(=O)SCc1ccc(Cl)cc1`, the call was inactive.

On to `CC1(C)C(C=C(Cl)Cl)C1C(=O)OC(C#N)c1ccc(F)c(Oc2ccccc2)c1` (stereo not given), for which the compound was called inactive. On the same count and under the same terms, next, `O=C(O)COc1ccc(Cl)cc1Cl`: “inactive”; `CCC(C)(C)C(=O)OC1=C(c2ccc(Cl)cc2Cl)C(=O)OC12CCCCC2`: “inactive”; `CCCN(CCC)c1c([N+](=O)[O-])cc(C(F)(F)F)cc1[N+](=O)[O-]`: “inactive”. On the same count and under the same terms, next, `CNC(=O)/C=C(\C)OP(=O)(OC)OC`: “inactive”; `O=C(O)C(F)(F)C(F)(F)C(F)(F)C(F)(F)C(F)(F)C(F)(F)C(F)(F)F`: “inactive”. Usually AC50 stands for the midpoint of the concentration-response curve, whichever way the signal moves. With `CCCN(CCOc1c(Cl)cc(Cl)cc1Cl)C(=O)n1ccnc1`, the half-maximal activity concentration (AC50) was 12.7 µM (active). For `CCc1ccc(C(=O)NN(C(=O)c2cc(C)cc(C)c2)C(C)(C)C)cc1`, the compound was classed as inactive. Same read-out and setting: next, `N#CN`: “inactive”. As to `CCOCN(C(=O)CCl)c1c(C)cccc1CC`, the AC50 was 67.5 µM (active).

Consider `O=S1OCC2C(CO1)C1(Cl)C(Cl)=C(Cl)C2(Cl)C1(Cl)Cl` (stereo not given), for which the call was inactive. `CCC(C)(NC(=O)c1cc(Cl)c(C)c(Cl)c1)C(=O)CCl` (stereo not given): the compound was classed as inactive.

On to `O=C(Nc1ccccc1)Nc1cnns1`, for which the result was inactive. Consider `CCC(C)Nc1c([N+](=O)[O-])cc(C(C)(C)C)cc1[N+](=O)[O-]` (stereo not given), for which the compound was classed as inactive. On the same count and under the same terms, for `Cc1[nH]c(=O)n(C(C)(C)C)c(=O)c1Cl` the value was “inactive”; for `Clc1ccccc1-c1nnc(-c2ccccc2Cl)nn1`, “inactive”; for `ClC1C(Cl)C(Cl)C(Cl)C(Cl)C1Cl` (stereo not given), “inactive”. Still for that read-out and setting: for `C#CCN1C(=O)COc2cc(F)c(N3C(=O)C4=C(CCCC4)C3=O)cc21` the value was “inactive”. On to `CC(C)(C)C(O)/C(=C\c1ccc(Cl)cc1Cl)n1cncn1` (stereo not given), for which the AC50 is 79.8 µM (active).
